# Target: pT7_6His-AlfaTag-ZIF268 (human, UniProt P18146 335-423)
# Assay: PADIT-seq
# Conditions: dsDNA, one strand shown
row,Sequence,binding signal [log2FC]
1,CTCGAGGATATCAAGATCTGGCCTCGGCCGCCCAAAAGGAACCTCTAGCTAGCCGACTCACTATAGGGATAATCGCCCTGAGCAAAGACC,0.0465 ± 0.0996
2,CTCGAGGATATCAAGATCTGGCCTCGGCTTGCCACGCGGAACCTCTAGCTAGCCGACTCACTATAGGGATAATCGCCCTGAGCAAAGACC,0.107 ± 0.166
3,CTCGAGGATATCAAGATCTGGCCTCGGCGCGTGGCTAGGAACCTCTAGCTAGCCGACTCACTATAGGGATAATCGCCCTGAGCAAAGACC,0.021 ± 0.107
4,CTCGAGGATATCAAGATCTGGCCTCGGCGCGTGGTGTGGAACCTCTAGCTAGCCGACTCACTATAGGGATAATCGCCCTGAGCAAAGACC,0.166 ± 0.105
5,CTCGAGGATATCAAGATCTGGCCTCGGCGCGAAAGCGGGAACCTCTAGCTAGCCGACTCACTATAGGGATAATCGCCCTGAGCAAAGACC,0.0239 ± 0.114
6,CTCGAGGATATCAAGATCTGGCCTCGGCAGGTGGGCGGGAACCTCTAGCTAGCCGACTCACTATAGGGATAATCGCCCTGAGCAAAGACC,2.15 ± 0.0839
7,CTCGAGGATATCAAGATCTGGCCTCGGCGGGTGGGCGGGAACCTCTAGCTAGCCGACTCACTATAGGGATAATCGCCCTGAGCAAAGACC,1.66 ± 0.0839
8,CTCGAGGATATCAAGATCTGGCCTCGGCTGGTGGGCGGGAACCTCTAGCTAGCCGACTCACTATAGGGATAATCGCCCTGAGCAAAGACC,1.81 ± 0.0735
9,CTCGAGGATATCAAGATCTGGCCTCGGCCGCCCAAGGGGAACCTCTAGCTAGCCGACTCACTATAGGGATAATCGCCCTGAGCAAAGACC,0.0235 ± 0.109
10,CTCGAGGATATCAAGATCTGGCCTCGGCGCGTGGCGTGGAACCTCTAGCTAGCCGACTCACTATAGGGATAATCGCCCTGAGCAAAGACC,0.0995 ± 0.108
11,CTCGAGGATATCAAGATCTGGCCTCGGCCGCCCACTCGGAACCTCTAGCTAGCCGACTCACTATAGGGATAATCGCCCTGAGCAAAGACC,0.873 ± 0.0842
12,CTCGAGGATATCAAGATCTGGCCTCGGCGCGTGAGCGGGAACCTCTAGCTAGCCGACTCACTATAGGGATAATCGCCCTGAGCAAAGACC,0.00935 ± 0.101
